Legend:
Assay in all cases: DAPPL (digital affinity profiling via proximity ligation, sequencing); 10 mM Tris-HCl pH 7.5, 50 mM NaCl, 1 mM DTT, 4% glycerol, room temperature, 30 min; GST-TFs on glutathione beads, 16-mer random dsDNA library, 0.1% formaldehyde crosslink after washing; high values mean tight binding
[1] = target: T1, FEV (Homo sapiens, UniProt Q99581 1-238); settings: protein: recombinant; tags: N-terminal GST; dsDNA, one strand shown
T1 sequence: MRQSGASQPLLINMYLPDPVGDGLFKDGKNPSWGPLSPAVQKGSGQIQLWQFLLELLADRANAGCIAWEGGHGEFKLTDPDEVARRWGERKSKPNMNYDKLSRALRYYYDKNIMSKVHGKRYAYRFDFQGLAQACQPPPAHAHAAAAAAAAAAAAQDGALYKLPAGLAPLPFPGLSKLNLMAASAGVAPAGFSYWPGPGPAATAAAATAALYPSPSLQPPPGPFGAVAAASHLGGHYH
How it was run: (§1)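 Each value of binding signal is a hexamer's read frequency for a factor divided by the same hexamer's frequency in the tag-only sample. Barcoded, bead-captured GST fusions of human transcription factors made in yeast were pooled with that sample and incubated with 200 nmole of a random double-stranded 16-mer DNA library in Tris/NaCl/DTT/glycerol buffer at room temperature for 30 min. Washing, 0.1% formaldehyde crosslinking, proximity ligation, PCR and Illumina NextSeq500 sequencing followed.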

[2] = target: ETV5 (Homo sapiens, UniProt P41161 1-510); settings: protein: recombinant; tags: N-terminal GST; dsDNA, one strand shown
Chain of ETV5 (P41161 whole entry): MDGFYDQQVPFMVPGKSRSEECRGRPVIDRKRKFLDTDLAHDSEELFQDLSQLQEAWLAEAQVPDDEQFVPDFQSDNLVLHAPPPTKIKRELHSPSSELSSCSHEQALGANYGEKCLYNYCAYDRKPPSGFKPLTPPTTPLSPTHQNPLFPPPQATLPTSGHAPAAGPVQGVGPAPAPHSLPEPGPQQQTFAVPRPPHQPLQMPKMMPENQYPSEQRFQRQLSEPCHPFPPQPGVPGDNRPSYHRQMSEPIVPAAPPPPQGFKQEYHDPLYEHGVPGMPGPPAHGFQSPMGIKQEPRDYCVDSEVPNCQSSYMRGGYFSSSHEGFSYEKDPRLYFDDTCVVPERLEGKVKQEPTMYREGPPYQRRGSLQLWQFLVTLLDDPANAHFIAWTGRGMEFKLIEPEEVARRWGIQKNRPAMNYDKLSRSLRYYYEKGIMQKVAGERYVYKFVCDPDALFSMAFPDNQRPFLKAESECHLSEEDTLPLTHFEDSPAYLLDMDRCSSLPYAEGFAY
How it was run: as §1

[3] = target: HSF1 (Homo sapiens, UniProt Q00613 1-529); settings: protein: recombinant; tags: N-terminal GST; chain copies: 3; dsDNA, one strand shown
Chain of HSF1 (Q00613 whole entry): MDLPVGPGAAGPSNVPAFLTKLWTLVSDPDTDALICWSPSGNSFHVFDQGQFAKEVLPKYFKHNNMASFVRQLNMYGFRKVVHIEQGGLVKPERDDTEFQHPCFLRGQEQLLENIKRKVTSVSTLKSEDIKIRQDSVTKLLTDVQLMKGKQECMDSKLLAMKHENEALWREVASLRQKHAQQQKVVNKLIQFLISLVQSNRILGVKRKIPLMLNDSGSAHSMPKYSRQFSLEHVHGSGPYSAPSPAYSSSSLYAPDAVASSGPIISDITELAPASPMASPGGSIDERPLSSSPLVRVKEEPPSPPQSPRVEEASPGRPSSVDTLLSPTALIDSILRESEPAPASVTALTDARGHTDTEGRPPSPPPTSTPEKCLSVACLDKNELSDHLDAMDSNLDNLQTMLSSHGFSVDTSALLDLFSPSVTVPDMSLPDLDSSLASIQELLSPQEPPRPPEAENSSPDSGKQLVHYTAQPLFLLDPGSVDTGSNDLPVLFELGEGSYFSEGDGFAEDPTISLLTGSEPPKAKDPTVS
How it was run: as §1

[4] = target: T2, SPIC (Homo sapiens, UniProt Q8N5J4 1-248); settings: protein: recombinant; tags: N-terminal GST; dsDNA, one strand shown
T2 sequence: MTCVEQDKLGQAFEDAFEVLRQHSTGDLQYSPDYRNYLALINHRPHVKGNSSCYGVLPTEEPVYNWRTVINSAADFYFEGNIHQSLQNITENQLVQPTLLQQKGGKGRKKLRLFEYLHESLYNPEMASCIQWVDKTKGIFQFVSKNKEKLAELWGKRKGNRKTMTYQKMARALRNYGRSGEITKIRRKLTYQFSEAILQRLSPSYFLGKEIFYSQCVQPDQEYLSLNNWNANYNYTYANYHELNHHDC
How it was run: as §1

[5] = target: ELF4 (Homo sapiens, UniProt Q99607 1-663); settings: protein: recombinant; tags: N-terminal GST; dsDNA, one strand shown
Chain of ELF4 (Q99607 whole entry): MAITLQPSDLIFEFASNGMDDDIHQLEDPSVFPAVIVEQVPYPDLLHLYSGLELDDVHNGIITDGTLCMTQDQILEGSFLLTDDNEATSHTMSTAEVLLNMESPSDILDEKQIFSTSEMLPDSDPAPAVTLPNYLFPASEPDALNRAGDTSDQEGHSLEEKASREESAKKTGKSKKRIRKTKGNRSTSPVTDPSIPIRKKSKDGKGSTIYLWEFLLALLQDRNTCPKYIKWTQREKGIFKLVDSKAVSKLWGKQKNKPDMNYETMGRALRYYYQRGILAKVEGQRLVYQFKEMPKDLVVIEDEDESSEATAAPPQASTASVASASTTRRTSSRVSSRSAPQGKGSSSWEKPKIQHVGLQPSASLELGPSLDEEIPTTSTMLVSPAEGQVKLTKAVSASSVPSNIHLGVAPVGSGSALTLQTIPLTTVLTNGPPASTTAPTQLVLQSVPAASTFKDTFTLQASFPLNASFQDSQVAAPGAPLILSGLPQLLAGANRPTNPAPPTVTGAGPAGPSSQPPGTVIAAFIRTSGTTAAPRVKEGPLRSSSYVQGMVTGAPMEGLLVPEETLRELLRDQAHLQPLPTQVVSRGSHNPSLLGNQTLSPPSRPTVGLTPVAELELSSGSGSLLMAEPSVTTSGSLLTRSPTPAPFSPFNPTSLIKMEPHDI
How it was run: as §1

[6] = target: T3, ELK4 (Homo sapiens, UniProt P28324-2 1-405); settings: protein: recombinant; tags: N-terminal GST; dsDNA, one strand shown
T3 sequence: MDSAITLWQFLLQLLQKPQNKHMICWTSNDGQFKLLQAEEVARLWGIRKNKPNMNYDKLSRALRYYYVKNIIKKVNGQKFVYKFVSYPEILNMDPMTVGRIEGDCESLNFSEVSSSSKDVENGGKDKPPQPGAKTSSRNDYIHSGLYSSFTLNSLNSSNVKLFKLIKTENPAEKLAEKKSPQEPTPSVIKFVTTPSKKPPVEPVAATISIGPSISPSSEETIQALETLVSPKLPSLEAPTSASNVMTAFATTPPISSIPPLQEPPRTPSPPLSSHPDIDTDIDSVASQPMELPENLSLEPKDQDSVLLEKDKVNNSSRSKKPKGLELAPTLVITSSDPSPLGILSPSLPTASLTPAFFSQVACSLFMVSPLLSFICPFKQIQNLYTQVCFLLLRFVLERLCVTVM
How it was run: as §1

[7] = target: T4, ETV2 (Homo sapiens, UniProt O00321 1-342); settings: protein: recombinant; tags: N-terminal GST; dsDNA, one strand shown
T4 sequence: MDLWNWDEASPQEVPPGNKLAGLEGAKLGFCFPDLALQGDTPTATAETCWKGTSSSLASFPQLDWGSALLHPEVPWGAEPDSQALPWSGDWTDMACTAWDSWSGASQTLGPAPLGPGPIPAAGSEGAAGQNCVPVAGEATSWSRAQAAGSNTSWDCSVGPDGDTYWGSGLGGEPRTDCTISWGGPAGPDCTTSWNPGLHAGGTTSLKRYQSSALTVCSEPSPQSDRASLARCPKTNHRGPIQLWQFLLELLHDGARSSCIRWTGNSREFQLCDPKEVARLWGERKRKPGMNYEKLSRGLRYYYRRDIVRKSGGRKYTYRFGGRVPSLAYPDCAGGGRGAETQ
How it was run: as §1

[8] = target: T5, ELF3 (Homo sapiens, UniProt P78545 1-371); settings: protein: recombinant; tags: N-terminal GST; dsDNA, one strand shown
T5 sequence: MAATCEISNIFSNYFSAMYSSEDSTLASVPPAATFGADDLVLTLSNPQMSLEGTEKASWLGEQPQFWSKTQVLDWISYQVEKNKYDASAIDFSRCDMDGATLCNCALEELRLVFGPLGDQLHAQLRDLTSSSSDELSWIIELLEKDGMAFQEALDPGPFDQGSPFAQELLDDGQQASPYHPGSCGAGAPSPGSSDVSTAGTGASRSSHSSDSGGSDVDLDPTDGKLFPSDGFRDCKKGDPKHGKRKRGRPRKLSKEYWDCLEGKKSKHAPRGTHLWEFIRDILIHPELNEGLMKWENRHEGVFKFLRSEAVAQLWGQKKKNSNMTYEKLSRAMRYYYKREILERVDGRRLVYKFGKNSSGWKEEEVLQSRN
How it was run: as §1

[9] = target: CRX (Homo sapiens, UniProt O43186 1-299); settings: protein: recombinant; tags: N-terminal GST; dsDNA, one strand shown
Chain of CRX (O43186 whole entry): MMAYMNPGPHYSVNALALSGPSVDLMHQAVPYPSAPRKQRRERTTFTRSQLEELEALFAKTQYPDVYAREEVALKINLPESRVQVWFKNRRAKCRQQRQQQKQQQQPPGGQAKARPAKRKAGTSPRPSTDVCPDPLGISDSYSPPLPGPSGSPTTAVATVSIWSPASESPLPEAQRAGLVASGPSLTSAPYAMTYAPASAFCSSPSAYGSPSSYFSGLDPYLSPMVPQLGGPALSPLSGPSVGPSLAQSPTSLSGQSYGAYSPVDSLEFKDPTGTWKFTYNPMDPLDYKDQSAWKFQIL
How it was run: as §1

[10] = target: ETV1 (Homo sapiens, UniProt P50549 1-477); settings: protein: recombinant; tags: N-terminal GST; dsDNA, one strand shown
Chain of ETV1 (P50549 whole entry): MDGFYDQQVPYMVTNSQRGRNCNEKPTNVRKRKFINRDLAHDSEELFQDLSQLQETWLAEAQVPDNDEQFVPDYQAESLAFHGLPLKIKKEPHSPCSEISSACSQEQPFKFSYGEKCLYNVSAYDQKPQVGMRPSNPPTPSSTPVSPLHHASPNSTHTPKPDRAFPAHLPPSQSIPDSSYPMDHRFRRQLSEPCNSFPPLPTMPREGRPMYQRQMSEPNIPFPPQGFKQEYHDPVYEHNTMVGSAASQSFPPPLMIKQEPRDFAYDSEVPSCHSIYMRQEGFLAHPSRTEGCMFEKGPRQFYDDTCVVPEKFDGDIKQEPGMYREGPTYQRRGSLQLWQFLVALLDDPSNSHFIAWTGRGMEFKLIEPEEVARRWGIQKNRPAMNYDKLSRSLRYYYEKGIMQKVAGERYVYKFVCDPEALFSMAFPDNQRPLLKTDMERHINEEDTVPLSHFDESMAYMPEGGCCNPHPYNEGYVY
How it was run: as §1

[11] = target: T6, ERF (Homo sapiens, UniProt P50548 1-548); settings: protein: recombinant; tags: N-terminal GST; dsDNA, one strand shown
T6 sequence: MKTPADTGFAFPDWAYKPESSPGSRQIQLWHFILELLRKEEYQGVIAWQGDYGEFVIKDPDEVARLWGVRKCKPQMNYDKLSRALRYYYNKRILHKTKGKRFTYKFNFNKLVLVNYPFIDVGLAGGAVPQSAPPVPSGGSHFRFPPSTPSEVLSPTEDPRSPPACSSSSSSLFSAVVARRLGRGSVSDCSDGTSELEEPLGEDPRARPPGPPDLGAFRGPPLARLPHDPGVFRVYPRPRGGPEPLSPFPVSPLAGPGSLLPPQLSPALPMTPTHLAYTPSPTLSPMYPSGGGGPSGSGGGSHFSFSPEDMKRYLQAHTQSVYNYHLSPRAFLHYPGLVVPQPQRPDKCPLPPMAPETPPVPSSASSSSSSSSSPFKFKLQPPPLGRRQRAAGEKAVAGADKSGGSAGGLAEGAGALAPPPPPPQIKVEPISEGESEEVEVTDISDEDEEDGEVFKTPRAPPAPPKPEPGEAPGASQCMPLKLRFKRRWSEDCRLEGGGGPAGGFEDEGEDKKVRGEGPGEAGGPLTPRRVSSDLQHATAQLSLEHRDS
How it was run: as §1

[12] = target: T7, ETV3L (Homo sapiens, UniProt Q6ZN32 1-361); settings: protein: recombinant; tags: N-terminal GST; dsDNA, one strand shown
T7 sequence: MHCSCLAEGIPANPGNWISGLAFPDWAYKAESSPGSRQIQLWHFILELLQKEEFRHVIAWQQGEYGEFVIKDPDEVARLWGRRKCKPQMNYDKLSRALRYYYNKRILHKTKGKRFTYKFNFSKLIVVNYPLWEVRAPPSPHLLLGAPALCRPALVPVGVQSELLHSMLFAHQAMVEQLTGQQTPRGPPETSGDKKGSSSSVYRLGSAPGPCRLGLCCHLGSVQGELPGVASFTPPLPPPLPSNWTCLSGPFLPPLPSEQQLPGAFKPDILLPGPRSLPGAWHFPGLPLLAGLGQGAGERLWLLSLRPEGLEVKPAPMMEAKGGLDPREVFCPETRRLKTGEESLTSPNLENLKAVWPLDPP
How it was run: as §1

[13] = target: T8, ETS2 (Homo sapiens, UniProt P15036 1-469); settings: protein: recombinant; tags: N-terminal GST; dsDNA, one strand shown
T8 sequence: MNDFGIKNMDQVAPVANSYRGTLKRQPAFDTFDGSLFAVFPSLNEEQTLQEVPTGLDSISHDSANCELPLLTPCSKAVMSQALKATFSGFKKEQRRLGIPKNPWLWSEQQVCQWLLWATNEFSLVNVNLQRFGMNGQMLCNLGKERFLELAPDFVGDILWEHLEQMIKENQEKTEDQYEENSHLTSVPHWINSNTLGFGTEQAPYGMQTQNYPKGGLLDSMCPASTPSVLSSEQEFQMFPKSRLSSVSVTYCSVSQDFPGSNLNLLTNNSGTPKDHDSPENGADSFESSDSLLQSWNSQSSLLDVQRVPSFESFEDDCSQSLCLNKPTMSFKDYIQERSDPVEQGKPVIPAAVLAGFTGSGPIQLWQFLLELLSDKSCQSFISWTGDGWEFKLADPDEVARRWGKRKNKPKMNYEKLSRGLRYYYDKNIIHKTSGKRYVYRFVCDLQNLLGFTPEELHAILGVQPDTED
How it was run: as §1

[14] = target: T9, SPDEF (Homo sapiens, UniProt O95238 1-335); settings: protein: recombinant; tags: N-terminal GST; dsDNA, one strand shown
T9 sequence: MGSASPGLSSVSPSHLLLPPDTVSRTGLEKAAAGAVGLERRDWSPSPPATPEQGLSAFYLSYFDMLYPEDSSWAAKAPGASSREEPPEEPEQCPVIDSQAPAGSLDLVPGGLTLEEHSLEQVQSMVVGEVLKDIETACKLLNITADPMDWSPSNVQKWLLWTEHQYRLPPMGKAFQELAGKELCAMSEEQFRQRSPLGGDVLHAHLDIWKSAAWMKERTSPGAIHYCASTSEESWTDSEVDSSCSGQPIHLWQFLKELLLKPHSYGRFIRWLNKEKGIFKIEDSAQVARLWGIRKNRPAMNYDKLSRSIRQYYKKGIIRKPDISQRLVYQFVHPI
How it was run: as §1

[15] = target: T10, ETV7 (Homo sapiens, UniProt Q9Y603 1-341); settings: protein: recombinant; tags: N-terminal GST; dsDNA, one strand shown
T10 sequence: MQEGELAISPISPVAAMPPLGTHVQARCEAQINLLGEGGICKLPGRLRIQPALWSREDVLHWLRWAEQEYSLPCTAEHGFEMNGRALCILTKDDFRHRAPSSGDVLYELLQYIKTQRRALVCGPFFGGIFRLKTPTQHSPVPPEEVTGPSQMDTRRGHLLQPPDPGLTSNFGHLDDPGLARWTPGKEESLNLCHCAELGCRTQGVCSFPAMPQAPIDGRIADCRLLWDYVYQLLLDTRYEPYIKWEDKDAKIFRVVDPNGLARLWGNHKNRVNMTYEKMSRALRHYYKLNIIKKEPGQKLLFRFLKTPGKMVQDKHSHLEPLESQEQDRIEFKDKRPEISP
How it was run: as §1

[16] = target: T11, ELF5 (Homo sapiens, UniProt Q9UKW6-2 1-255); settings: protein: recombinant; tags: N-terminal GST; dsDNA, one strand shown
T11 sequence: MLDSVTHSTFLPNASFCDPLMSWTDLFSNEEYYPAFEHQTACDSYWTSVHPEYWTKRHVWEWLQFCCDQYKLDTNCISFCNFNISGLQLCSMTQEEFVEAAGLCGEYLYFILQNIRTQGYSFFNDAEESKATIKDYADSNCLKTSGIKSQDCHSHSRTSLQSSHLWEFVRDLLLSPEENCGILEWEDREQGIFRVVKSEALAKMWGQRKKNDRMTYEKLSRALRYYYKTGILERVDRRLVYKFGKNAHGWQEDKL
How it was run: as §1

[17] = target: T12, ETV3 (Homo sapiens, UniProt P41162-2 1-143); settings: protein: recombinant; tags: N-terminal GST; dsDNA, one strand shown
T12 sequence: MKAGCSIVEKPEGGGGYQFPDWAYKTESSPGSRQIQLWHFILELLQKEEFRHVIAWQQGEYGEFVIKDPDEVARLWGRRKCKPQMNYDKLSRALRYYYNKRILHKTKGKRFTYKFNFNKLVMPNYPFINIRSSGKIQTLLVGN
How it was run: as §1

[18] = target: ETV6 (Homo sapiens, UniProt P41212 1-452); settings: protein: recombinant; tags: N-terminal GST; dsDNA, one strand shown
Chain of ETV6 (P41212 whole entry): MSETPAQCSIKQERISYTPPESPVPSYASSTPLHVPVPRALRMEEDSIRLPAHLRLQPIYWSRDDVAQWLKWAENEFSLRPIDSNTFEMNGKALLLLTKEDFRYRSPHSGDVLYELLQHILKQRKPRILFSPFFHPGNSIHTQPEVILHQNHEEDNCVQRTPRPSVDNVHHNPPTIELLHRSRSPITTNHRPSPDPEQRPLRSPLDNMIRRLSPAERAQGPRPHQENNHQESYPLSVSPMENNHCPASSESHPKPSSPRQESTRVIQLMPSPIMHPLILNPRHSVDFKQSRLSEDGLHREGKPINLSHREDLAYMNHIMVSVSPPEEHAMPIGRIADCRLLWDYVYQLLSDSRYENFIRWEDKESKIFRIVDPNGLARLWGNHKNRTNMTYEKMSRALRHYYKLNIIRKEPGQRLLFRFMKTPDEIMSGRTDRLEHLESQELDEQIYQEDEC
How it was run: as §1

Sequence	binding signal [1]	binding signal [2]	binding signal [3]	binding signal [4]	binding signal [5]	binding signal [6]	binding signal [7]	binding signal [8]	binding signal [9]	binding signal [10]	binding signal [11]	binding signal [12]	binding signal [13]	binding signal [14]	binding signal [15]	binding signal [16]	binding signal [17]	binding signal [18]
AGAATT	1.08 fold enrichment (6-mer frequency, TF over GST control)	1.13 fold enrichment (6-mer frequency, TF over GST control)	2.2 fold enrichment (6-mer frequency, TF over GST control)	1.24 fold enrichment (6-mer frequency, TF over GST control)	1.24 fold enrichment (6-mer frequency, TF over GST control)	1.2 fold enrichment (6-mer frequency, TF over GST control)	1.06 fold enrichment (6-mer frequency, TF over GST control)	1.04 fold enrichment (6-mer frequency, TF over GST control)	1.76 fold enrichment (6-mer frequency, TF over GST control)	1.16 fold enrichment (6-mer frequency, TF over GST control)	1.17 fold enrichment (6-mer frequency, TF over GST control)	1.17 fold enrichment (6-mer frequency, TF over GST control)	1.14 fold enrichment (6-mer frequency, TF over GST control)	1.05 fold enrichment (6-mer frequency, TF over GST control)	1.13 fold enrichment (6-mer frequency, TF over GST control)	1.1 fold enrichment (6-mer frequency, TF over GST control)	1.09 fold enrichment (6-mer frequency, TF over GST control)	1.2 fold enrichment (6-mer frequency, TF over GST control)
GTACTT	2.21 fold enrichment (6-mer frequency, TF over GST control)	1.95 fold enrichment (6-mer frequency, TF over GST control)	1.35 fold enrichment (6-mer frequency, TF over GST control)	1.86 fold enrichment (6-mer frequency, TF over GST control)	1.86 fold enrichment (6-mer frequency, TF over GST control)	1.78 fold enrichment (6-mer frequency, TF over GST control)	1.88 fold enrichment (6-mer frequency, TF over GST control)	2.04 fold enrichment (6-mer frequency, TF over GST control)	1.6 fold enrichment (6-mer frequency, TF over GST control)	2.05 fold enrichment (6-mer frequency, TF over GST control)	1.64 fold enrichment (6-mer frequency, TF over GST control)	1.87 fold enrichment (6-mer frequency, TF over GST control)	2.02 fold enrichment (6-mer frequency, TF over GST control)	2.57 fold enrichment (6-mer frequency, TF over GST control)	2.11 fold enrichment (6-mer frequency, TF over GST control)	2.51 fold enrichment (6-mer frequency, TF over GST control)	1.97 fold enrichment (6-mer frequency, TF over GST control)	2.47 fold enrichment (6-mer frequency, TF over GST control)

Source: PMC7862700, “An all-to-all approach to the identification of sequence-specific readers for epigenetic DNA modifications on cytosine”
